In the supplement of paper PMC6555819:

Tested on: LXRb homodimer (NR concentration 270 nM)
Assay: PBM binding z-score (relative to random genomic background probes); higher = stronger binding; sequences stand for … in GC…GCGATTGACAGCGTAGAATGAAGG
How it was run: (§1)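 Ligand-free nuclear receptor dimers were bound for 1 h to custom Agilent 4×180K protein-binding microarrays. Detection used antibodies against each partner (one per run). Binding z-scores rest on regression-normalized fluorescence, with random background probes as the reference.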

Sequence	PBM binding z-score
ATATGTAGGTTACATCCGGGTCATTTAGGCTATG	0.865
CGTAGCAGGCCAGGGTCACTCAAGCATTTCGCTT	-1.14
CCAGACAGGTGAGAAAGTAACTCAGCCTCGATTA	-0.167
ACTATTAGTTGACTTAGAGCAACCGATACGACGC	0.635
GGAACGAGGGCAAGTTGATATCAGAGTTTGATGG	-0.362
ACTATTAGCTGACTTAGGGCAACCGATACGACGC	0.546
TAGCCTAGGTCATTGGGCCAGCATAGTACGCATC	-0.0227
CCTATTAGTTGCCCATAAGGGCAACCGAAGCTCG	0.866
GCTGCTAGGTCAGGTTGGTTAGCTAACGGGTACG	-0.199
TTACCAAGGTAAGCTGAGGTCGTTGATCCAACTC	-0.769
TCTGCTAGGTCATTTGGTCAGCTAACGAGCTGCC	1.81
TAGCCTAGGTCATTCAGAGGCCAGTATAGAAAGC	0.598
CTCGAAAGGTCGGTTTAGGTGAGTATACGGATAA	0.329
ACTATTAATTGACTTAGGGCAACCGATACGACGC	1.25
CGCACTAGGTCAGAACAGGACAGTGAAGGATGAT	-0.258
CCTTACGCGTCACTCCAGGTTATAGCATCGGAGT	0.803
GCTATTCGTTGAAAGGGCAACCGAATGATTCTCG	-0.0285
TCGAGTAGGCTACCAATGGGGCATTCAGCTTTCT	-1.18
GATACAGGATCAAGGCCAGAGTACGCGTATTGAT	-0.452
GCTGCTAGCTCAGGTTGGTCAGCTAACGGGTACG	-1.25

Sequence	PBM binding z-score
TCATATAGGTAACGGTGAAAGTCGAACGATATGA	-0.326
TCAGACAGGTGAAGGTAAGTCAGGTACGCAGTCG	-0.365
TATGCTAGGTCAGTTGGTCAGCTAACGAGCTGCC	1.02
AGATCGAGGGCACGCTGAGTTGATAGCAGAGTAG	-0.854
TCTTGTAGATCAAGCGGGTTAAGAAAGCCTGAGT	-0.187
ATATGTAGGTTATATCCGGGTCATTCAGGCTATG	1.44
CTACCAAGGGGAACAAGGTCGTTGATTACTATTC	-0.298
ACTAGCAGGCCAAGGTTCACTCAAGATTAGTCCG	-0.0506
CGAACTAGGTCATTGACAGGACCGTGAATAGTAA	-0.048
CATACTGGGCCATTCAGAGGTCATTGATCATATG	0.861
ACTAGCGGGCCAAGTTTGGGTCACTCAAACAAAG	-0.855
CAAACTAGGTCACGAAAGGCCAAAGTCGAATGAC	0.629
AATCAAAGTTCAGGACGAGGTAACGTAAAGCACG	0.58
TAGCCCAGGTCATTGGGCCAGTATAGTACGCATC	-0.127
GCATATAGGTACTACAAGGTGAAAGTCCGATTGT	-0.233
CATACAGGGTCAGCTAGGCCAGAATAGGGACGGC	-0.0852
ATCTCTAGGTAACAAGATCAGTGAAAGAGAGGAC	0.596
ATCTCTAGGTATCCAAGTTCAGTGAATGCCGAAC	0.976
GCAGAAAGGTGAAACGCAGGTAACTCAGGGTGGC	-1.18

Tested on: PPARa:RXRa (NR concentration 270 nM, RXRa partner concentration 90 nM)
Assay: as above
How it was run: as §1

Sequence	PBM binding z-score
ATATGTAGGTTACATCCGGGTCATTTAGGCTATG	4.68
CGTAGCAGGCCAGGGTCACTCAAGCATTTCGCTT	2.89
CCAGACAGGTGAGAAAGTAACTCAGCCTCGATTA	0.206
ACTATTAGTTGACTTAGAGCAACCGATACGACGC	-0.306
GGAACGAGGGCAAGTTGATATCAGAGTTTGATGG	1.73
ACTATTAGCTGACTTAGGGCAACCGATACGACGC	-0.0754
TAGCCTAGGTCATTGGGCCAGCATAGTACGCATC	3.46
CCTATTAGTTGCCCATAAGGGCAACCGAAGCTCG	0.517
GCTGCTAGGTCAGGTTGGTTAGCTAACGGGTACG	1.24
TTACCAAGGTAAGCTGAGGTCGTTGATCCAACTC	1.3
TCTGCTAGGTCATTTGGTCAGCTAACGAGCTGCC	3.19
TAGCCTAGGTCATTCAGAGGCCAGTATAGAAAGC	3.63
CTCGAAAGGTCGGTTTAGGTGAGTATACGGATAA	2.44
ACTATTAATTGACTTAGGGCAACCGATACGACGC	0.0941
CGCACTAGGTCAGAACAGGACAGTGAAGGATGAT	2.67
CCTTACGCGTCACTCCAGGTTATAGCATCGGAGT	0.54
GCTATTCGTTGAAAGGGCAACCGAATGATTCTCG	1.61
TCGAGTAGGCTACCAATGGGGCATTCAGCTTTCT	0.0161
GATACAGGATCAAGGCCAGAGTACGCGTATTGAT	-0.133
GCTGCTAGCTCAGGTTGGTCAGCTAACGGGTACG	-1.08

Sequence	PBM binding z-score
TCATATAGGTAACGGTGAAAGTCGAACGATATGA	1.52
TCAGACAGGTGAAGGTAAGTCAGGTACGCAGTCG	0.993
TATGCTAGGTCAGTTGGTCAGCTAACGAGCTGCC	1.46
AGATCGAGGGCACGCTGAGTTGATAGCAGAGTAG	1.83
TCTTGTAGATCAAGCGGGTTAAGAAAGCCTGAGT	0.817
ATATGTAGGTTATATCCGGGTCATTCAGGCTATG	4.19
CTACCAAGGGGAACAAGGTCGTTGATTACTATTC	1.24
ACTAGCAGGCCAAGGTTCACTCAAGATTAGTCCG	2.89
CGAACTAGGTCATTGACAGGACCGTGAATAGTAA	4.62
CATACTGGGCCATTCAGAGGTCATTGATCATATG	3.77
ACTAGCGGGCCAAGTTTGGGTCACTCAAACAAAG	1.5
CAAACTAGGTCACGAAAGGCCAAAGTCGAATGAC	5.58
AATCAAAGTTCAGGACGAGGTAACGTAAAGCACG	3.2
TAGCCCAGGTCATTGGGCCAGTATAGTACGCATC	4.22
GCATATAGGTACTACAAGGTGAAAGTCCGATTGT	0.972
CATACAGGGTCAGCTAGGCCAGAATAGGGACGGC	4.55
ATCTCTAGGTAACAAGATCAGTGAAAGAGAGGAC	0.578
ATCTCTAGGTATCCAAGTTCAGTGAATGCCGAAC	0.511
GCAGAAAGGTGAAACGCAGGTAACTCAGGGTGGC	3.5
